Experimental data taken from PubChem BioAssay (NCI).
About 83,000 compounds went through this panel and 20% of them were active in at least one assay; those are over-represented in the sample as a whole.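 Compound tested at a single concentration for 48 hours in 96-well plates; a percent growth value below 10 was scored as active.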 A number with no mark means an inactive call. The source made the active and inactive calls.

The compounds below were run on NCI-H226 lung (assay: NCI-60 one-dose screen, 48 h (100 = growth as untreated, 0 = no growth, -100 = all killed)). Settings: 10 µM unless noted.

SMILES | growth [%]
O=C(Nc1ccc(Cl)cc1)Oc1c(Cl)c(Cl)c(Cl)c(Cl)c1Cl | 89.6
CCCCNC(=O)c1cc([N+](=O)[O-])cc(C2CCCCC2)c1O | 29.5
O=C1NC(=O)/C(=C/c2c(-c3ccccc3)nc3sc(COc4ccccc4)nn23)S1 | 93.5
COc1ccc2c(c1)c(/C(O)=C1\COC(=O)C1=O)cn2Cc1ccc(F)cc1 | 90.4
CCN(CC)CCN1C(=O)c2cccc3c(/C=C/CN4C(=O)c5cccc6cccc(c56)C4=O)ccc(c23)C1=O | 92.7
O=C(CCCCCCN1CC(=O)N2[C@H](c3ccc(Br)cc3)c3[nH]c4ccccc4c3C[C@@H]2C1=O)NO | 80.2
NNCCc1ccc(NC(=O)CCCc2ccc(C(=O)Nc3ccccc3N)cc2)cc1 | 74.3
Cc1cccc[n+]1C1c2ccccc2-c2ccccc21 | 96.1
CN(C)S(=O)(=O)Oc1ccc(-c2sc3cc(OS(=O)(=O)N(C)C)ccc3c2C(=O)c2ccc(OCCN3CCCCC3)cc2)cc1 | 64.6

What follows are compounds tested on NCI-H322M lung in the same assay as above. Settings: 10 µM unless noted.

SMILES | growth
C[C@@H]1O[C@@H](O[C@@H]2C[C@H](c3ccc4c(c3O)C(=O)C3=C(C4=O)[C@@]4(O)C(=O)C[C@](C)(O)C[C@@]4(O)C=C3)O[C@H](C)[C@H]2O)CC[C@@H]1O[C@H]1C[C@@H](O)[C@H](O)[C@@H](C)O1 | 106%
CC(=O)OC(c1ccccc1)C1CCOC1=O (centres undefined) | 106%
C=CCN1C(=O)c2cccc3c(N4CCOCC4)ccc(c23)C1=O | -56.6% (active)
O=C(CCSc1nnc2n(Cc3ccccc3)c(=O)c3c4c(sc3n12)CCCC4)N1CCN(c2ccccc2)CC1 | 99.8%
CC1=CCC(OC(=O)C(C)(C)CC(O)(C(C)O)C(O)C2(C)C=CC(Cc3ccc(C(C)C)cc3)(C(C)C)CC2)(C(C)C)CC1 (centres undefined) | 93.7%
c1ccc(CCNc2c3ccccc3nc3ccccc23)cc1 | 46.6%
CCCCNc1nnc2n(Cc3ccccc3)c(=O)c3c4c(sc3n12)CCCC4 | 69.2%
COc1ccc2cc(-c3ccnc4c(N=Nc5ccc(Cl)cc5)c(N)nn34)ccc2c1 | 102%
CCO/C=N/C1=C(C#N)C(c2ccc(F)cc2)c2sc3c(F)cccc3c2O1 (centres undefined) | 65.4%
COc1cc2nc3sc(C(=O)Nc4ccc(C(=O)OC(C)C)cc4)c(C(=O)Nc4ccc(Cl)cc4C)n3c(=O)c2cc1OC | 68.5%
O=C(c1c[nH]c2ccccc12)c1n[nH]c(=S)n1-c1cccc(Br)c1 | 77.7%
O=c1cc(-c2ccccc2)[nH]c2ncc(-c3ccc(F)cc3)n12 | 94.2%
Clc1c(Cl)[n+](Cc2ccc3ccccc3c2)cn1Cc1ccc2ccccc2c1 | 51%
COc1ccc(/C=C/C(=O)c2cc(OC)c(OC)c(OC)c2)cc1OCC(=O)Nc1nc2ccc(OC(F)(F)F)cc2s1 | 4.88% (active)
COc1cccc(Nc2ncnc3cc(NC(=O)CCl)ccc23)c1 | 37.5%
COc1cc(/C=C/C(=O)c2ccc(-n3cc(CN4CCN(c5cc6c(cc5F)c(=O)c(C(=O)O)cn6C5CC5)CC4)nn3)cc2)ccc1O | 80.2%
C=C(C)[C@@H]1CCC[C@]2(C(=O)O)CC[C@]3(C)[C@@H](CC[C@@H]4[C@@]5(C)C/C(=C/c6ccncc6)C(=O)C(C)(C)[C@@H]5CC[C@]43C)[C@@H]12 | 26.3%
O=C(N/N=C\c1cccc([N+](=O)[O-])c1)N/N=C/c1cccc([N+](=O)[O-])c1 | 104%
O=C(Cn1nnc2ccccc21)N/N=C/c1c[nH]c2ccccc12 | 80%
Cn1cc(-c2csc(-c3c[nH]c4ccc(F)cc34)n2)c2ccnc(Cl)c21 | 80.6%
CCNC(=O)Oc1ccc(/C(=C(/CC)Cc2ccccc2)c2ccc(OCCN3CCCC3)cc2)cc1 | 91%
CC(=O)c1sc2sc(C(C)=O)c(C)c2c1C | 99%
CN1C(=O)/C(=C/c2ccc(C(=O)Nc3ncc(Cc4cccc(Cl)c4)s3)cc2)SC1=S | 76.2%
COc1ccc(C2=CC(c3cc(OC)c(OC)c(OC)c3)n3ncnc3N2)cc1 (centres undefined) | 43%
Cc1ccc(Cl)cc1NC(=O)c1sc2nc3c(cc2c1N)C(=O)CCC3 | 95.7%
